Molecules are shown by their SMILES. Compounds without any hit were thinned out: in the full panel of roughly 83,000, 20% have a hit.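 Negative percent growth values reflect cell death: -40 means 40% of the cells present at the start died, and -100 means all died.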 Unmarked numbers belong to inactive results. Activity calls are given as the source filed them. How the source made its calls: active means growth percent below 10; inactive means the rest.

For one assay, the system named is NCI-H23 lung. The assay can be described thus: NCI-60 one-dose screen, 48 h (100 = growth as untreated, 0 = no growth, -100 = all killed). Particulars: 10 µM unless noted.
As to `c1ccc2[nH]c(-c3ccc(Nc4nc(N5CCCC5)nc5[nH]ncc45)cc3)nc2c1`, the growth was -11.3% (active).

Regarding `COc1cc2c(cc1-c1c(C)noc1C)ncc1nc(C3CCOCC3)n([C@H](C)COC(F)F)c12`, the growth is 60.1%.

Consider `c1csc(C2=NN3C(C2)c2ccccc2OC3c2ccncc2)c1` (stereo unspecified), for which the growth was 89.8%.

Take `O=C(/C=C/C=C/c1ccc2c(c1)OCO2)N/N=C\c1ccc(O)cc1O`: the growth was 30%.

For `Fc1ccc2[nH]cc(SSc3c[nH]c4ccc(F)cc34)c2c1`, the growth is 45.9%.

`Cc1cc(C)nc(SC2=C(Nc3cc(Cl)ccc3O)C(=O)N(Cc3ccccc3)C2=O)n1`: the growth is 91.4% [30 µM].

Take `CC(C)(C)N1CCC1CN` (stereo unspecified): the growth was 104%.

For the molecule `COc1cc(-c2nc3ccccc3[nH]2)ccc1OCC(=O)N=Nc1c(O)[nH]c2ccc(Cl)cc12`, the growth was -42.4% (active).

As for `CSc1nc(-c2cccc(NC(=O)CCl)c2)c(C#N)c(=O)n1C`, the growth is 49.1%.

Take `Cc1nc2ccccc2n1C(=O)C[C@@H]1NC(=S)NC1=O`: the growth was 95.5%.

With `COc1ccc(/C=N/C2=C(C#N)C(c3ccc(N(C)C)cc3)c3ccc4ccccc4c3O2)cc1` (stereo unspecified), the growth was 79.2%.

As to `COc1cccc(NC(=O)c2sc3nc(C)c(C(C)=O)cc3c2N)c1`, the growth is 65.5%.

With `O=C1CC[C@H](c2ccc(O)c3c2C(=O)[C@@H]2O[C@@H]2C3=O)c2cccc(O)c21`, the growth was 94.4%.

For the molecule `C=C(C)C1CC(O)C2(C)CCCC3C2C1CC(C)C3(C)CC/C(C)=C/C(O)C1CCC(=O)c2c(OC)cc(OC)cc21` (stereo unspecified), the growth is 48.9%.

`Clc1ccc2c(NCCCNc3nc(-n4ccnc4)nc4ccccc34)ccnc2c1`: the growth was 96.1%.

In the case of `c1ccc(CCNc2ncnc3[nH]ncc23)cc1`, the growth was 94.4%.

In the case of `CC[C@]1(O)C[C@@H]2CN(CCc3c([nH]c4ccccc34)[C@@](C(=O)OC)(c3cc4c(cc3OC)N(C)[C@H]3[C@@](O)(C(N)=O)[C@H](O)[C@]5(CC)[C@@H]6C[C@@H]6CN6CC[C@]43[C@@H]65)C2)C1`, the growth is 32.7%.

For the molecule `Cc1ccc(-c2onc3c(=O)[nH]nc(-c4ccccc4)c23)cc1`, the growth is 22.8%.

Take `Cc1cc(N2CCCCC2)nc(NC2CCCC(Nc3ccnc4cc(Cl)ccc34)C2)n1` (stereo unspecified): the growth is -15.5% (active).

With `COc1cc2nc(N3CCCC3)nc(NCCc3ccccc3)c2cc1OC`, the growth was 59.5%.

Regarding `O=C(COc1ccc(/C=C2\CSc3ccccc3C2=O)cc1)Nc1nccs1`, the growth was 61.1%.

Take `Oc1cccc(-c2nc(N3CCOCC3)c3c4c(sc3n2)CCCC4)c1`: the growth was 56.3%.

For the molecule `COc1ccc(/C=C2\Oc3cc(OCCCCN4CCCC4)ccc3C2=O)cc1`, the growth was 83.3%.

`Brc1ccc(-c2csc(Nc3ccccn3)n2)cc1`: the growth was 58.8%.

As to `Cc1ccc2c(C(C[N+](=O)[O-])c3ccccc3)c(-c3ccccc3)[nH]c2c1` (stereo unspecified), the growth is 39.4% [9.5 µM].

Regarding `Nc1ccc(-c2cc3c(Nc4ccc(Oc5cccc(C(F)(F)F)c5)c(Cl)c4)ncnc3s2)cc1`, the growth is 69.6%.

As for `COc1ccc(C(=S)N2CCN(c3cccc(Cl)c3)CC2)cc1`, the growth is 101%.

As for `O=C(CCCCC(=O)N/N=C\c1ccccc1O)N/N=C\c1ccccc1O`, the growth is 58.4%.

Regarding `CN1C(=O)C2(SCC(C(=O)NCc3ccccc3)N2C(=O)C2CCCCC2)c2ccccc21` (stereo unspecified), the growth was 91%.

For the molecule `O=C(C(=O)c1ccc2c(c1)OCO2)c1ccc2c(c1)OCO2`, the growth was 111%.

As to `C=C1C(=O)O[C@H]2[C@H]1CC/C(COC(=O)NCc1ccc(OC)c(OC)c1)=C\CC[C@@]1(C)O[C@@H]21`, the growth is 45.8%.

With `CCNc1ncnc2c1cnn2C1CCCO1` (stereo unspecified), the growth is 118%.

As for `COc1ccc2c(c1)c(-c1nonc1-c1cn(C)c3ccccc13)cn2C`, the growth was 27.9%.

Turning to `Nc1ccc(S(=O)(=O)O)c2ccc(N=Nc3ccc(N=Nc4ccc(S(=O)(=O)O)cc4)c4ccccc34)c(O)c12`, the growth is 98%.

As to `CCOc1ccc(C(C)=O)cc1NC(=O)c1cccc(-c2nnn(CC)n2)c1`, the growth was 42.6%.

As for `O=C1CSC(=S)N1CCc1ccc(O)cc1`, the growth was 95%.

In the case of `COC(=O)c1ccc2oc(NC(=O)c3ccc(Nc4ccc([N+](=O)[O-])cc4C)c([N+](=O)[O-])c3)nc2c1`, the growth was 95.9%.

Take `CC(C)n1c(/C=C/[C@@H](O)C[C@@H](O)CC(=O)O)c(-c2ccc(F)cc2)c2ccccc21`: the growth was 38.4%.

The subject of a further assay is NCI-H226 lung. Described as above. To be noted: 10 µM unless noted.
In the case of `c1ccc2[nH]c(-c3ccc(Nc4nc(N5CCCC5)nc5[nH]ncc45)cc3)nc2c1`, the growth is 98.9%.

Consider `COc1cc2c(cc1-c1c(C)noc1C)ncc1nc(C3CCOCC3)n([C@H](C)COC(F)F)c12`, for which the growth was 55.2%.

Consider `c1csc(C2=NN3C(C2)c2ccccc2OC3c2ccncc2)c1` (stereo unspecified), for which the growth was 85.8%.

For the molecule `O=C(/C=C/C=C/c1ccc2c(c1)OCO2)N/N=C\c1ccc(O)cc1O`, the growth was 37.6%.

As to `Fc1ccc2[nH]cc(SSc3c[nH]c4ccc(F)cc34)c2c1`, the growth was 52%.

Consider `Cc1cc(C)nc(SC2=C(Nc3cc(Cl)ccc3O)C(=O)N(Cc3ccccc3)C2=O)n1`, for which the growth is 85.1% [30 µM].

As for `CC(C)(C)N1CCC1CN` (stereo unspecified), the growth is 111%.

With `COc1cc(-c2nc3ccccc3[nH]2)ccc1OCC(=O)N=Nc1c(O)[nH]c2ccc(Cl)cc12`, the growth was 103%.

For the molecule `CSc1nc(-c2cccc(NC(=O)CCl)c2)c(C#N)c(=O)n1C`, the growth was 89.2%.

As to `Cc1nc2ccccc2n1C(=O)C[C@@H]1NC(=S)NC1=O`, the growth is 92.4%.

Take `COc1ccc(/C=N/C2=C(C#N)C(c3ccc(N(C)C)cc3)c3ccc4ccccc4c3O2)cc1` (stereo unspecified): the growth is 44.6%.

As for `COc1cccc(NC(=O)c2sc3nc(C)c(C(C)=O)cc3c2N)c1`, the growth was 83.7%.

For the molecule `O=C1CC[C@H](c2ccc(O)c3c2C(=O)[C@@H]2O[C@@H]2C3=O)c2cccc(O)c21`, the growth is -14.6% (active).

Turning to `C=C(C)C1CC(O)C2(C)CCCC3C2C1CC(C)C3(C)CC/C(C)=C/C(O)C1CCC(=O)c2c(OC)cc(OC)cc21` (stereo unspecified), the growth is 71.2%.

On to `Clc1ccc2c(NCCCNc3nc(-n4ccnc4)nc4ccccc34)ccnc2c1`, for which the growth is 90.4%.

For `c1ccc(CCNc2ncnc3[nH]ncc23)cc1`, the growth is 89.4%.

For the molecule `CC[C@]1(O)C[C@@H]2CN(CCc3c([nH]c4ccccc34)[C@@](C(=O)OC)(c3cc4c(cc3OC)N(C)[C@H]3[C@@](O)(C(N)=O)[C@H](O)[C@]5(CC)[C@@H]6C[C@@H]6CN6CC[C@]43[C@@H]65)C2)C1`, the growth was 44.2%.

`Cc1ccc(-c2onc3c(=O)[nH]nc(-c4ccccc4)c23)cc1`: the growth is 61.6%.

As to `Cc1cc(N2CCCCC2)nc(NC2CCCC(Nc3ccnc4cc(Cl)ccc34)C2)n1` (stereo unspecified), the growth was -50.8% (active).

On to `COc1cc2nc(N3CCCC3)nc(NCCc3ccccc3)c2cc1OC`, for which the growth is 90.5%.

Take `O=C(COc1ccc(/C=C2\CSc3ccccc3C2=O)cc1)Nc1nccs1`: the growth was 97.9%.

Consider `Oc1cccc(-c2nc(N3CCOCC3)c3c4c(sc3n2)CCCC4)c1`, for which the growth was 61.1%.

In the case of `COc1ccc(/C=C2\Oc3cc(OCCCCN4CCCC4)ccc3C2=O)cc1`, the growth is 94.5%.

In the case of `Brc1ccc(-c2csc(Nc3ccccn3)n2)cc1`, the growth was 73%.

Regarding `Cc1ccc2c(C(C[N+](=O)[O-])c3ccccc3)c(-c3ccccc3)[nH]c2c1` (stereo unspecified), the growth was 35.3% [9.5 µM].

As to `Nc1ccc(-c2cc3c(Nc4ccc(Oc5cccc(C(F)(F)F)c5)c(Cl)c4)ncnc3s2)cc1`, the growth is 69%.

Consider `COc1ccc(C(=S)N2CCN(c3cccc(Cl)c3)CC2)cc1`, for which the growth is 113%.

Consider `O=C(CCCCC(=O)N/N=C\c1ccccc1O)N/N=C\c1ccccc1O`, for which the growth is 52.9%.

For the molecule `CN1C(=O)C2(SCC(C(=O)NCc3ccccc3)N2C(=O)C2CCCCC2)c2ccccc21` (stereo unspecified), the growth was 84.3%.

In the case of `O=C(C(=O)c1ccc2c(c1)OCO2)c1ccc2c(c1)OCO2`, the growth is 99.9%.

For `C=C1C(=O)O[C@H]2[C@H]1CC/C(COC(=O)NCc1ccc(OC)c(OC)c1)=C\CC[C@@]1(C)O[C@@H]21`, the growth was 85.9%.

In the case of `CCNc1ncnc2c1cnn2C1CCCO1` (stereo unspecified), the growth was 94.2%.

Take `COc1ccc2c(c1)c(-c1nonc1-c1cn(C)c3ccccc13)cn2C`: the growth was 27.3%.

Turning to `Nc1ccc(S(=O)(=O)O)c2ccc(N=Nc3ccc(N=Nc4ccc(S(=O)(=O)O)cc4)c4ccccc34)c(O)c12`, the growth is 92.1%.

As to `CCOc1ccc(C(C)=O)cc1NC(=O)c1cccc(-c2nnn(CC)n2)c1`, the growth was 59%.

For the molecule `O=C1CSC(=S)N1CCc1ccc(O)cc1`, the growth is 108%.

Consider `COC(=O)c1ccc2oc(NC(=O)c3ccc(Nc4ccc([N+](=O)[O-])cc4C)c([N+](=O)[O-])c3)nc2c1`, for which the growth is 92.1%.

As for `CC(C)n1c(/C=C/[C@@H](O)C[C@@H](O)CC(=O)O)c(-c2ccc(F)cc2)c2ccccc21`, the growth was 64.1%.

The values above are taken from PubChem BioAssay (NCI).
